# Assay results: PubChem BioAssay AID1508600 (Functional Genomics Laboratory (NCATS/FGL), 2020)
# Hit rate of the full screen: of about 53,000 sequences, about 3,700 (7%) were called active.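 The calls were made as follows: active = gene knockdowns whose robust z-score for IL-1 alpha signal is at least 2 or at most -2, so actives lie on both sides; inactive = the rest.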 Shown is part of a subset that was picked to be rich in actives.
# Experiment: Components of the Cytosolic LPS Sensing Pathway: Gene Identification via Genome-wide siRNA Screen;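 also: robust z of the log signal after scaling to non-targeting control siRNA wells of the plate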
# Settings: RAW264.7 macrophages, IL-1a HTRF, actives lie on both sides, screened at 100 nM (by protocol), cells primed 5 h with Pam3CSK4 first
# How it was run: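 RAW264.7; siRNA 100 nM final, RNAiMAX, 48h 37 degrees C; Pam3CSK4 5 h; LipidA + TransIT-TKO 24 h; IL-1a HTRF; CellTiter-Glo viability; robust z vs negative-control median.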
row,Sequence,z-score
1,GGCUGAUGGAAGAAUAUGATT against Actn2,-2.2 (active)
2,GACGAAUAUCAUCUCACACTT against Olfr875,0.901 (inactive)
3,GCGAUACCGUGCCAUGUUUTT against Dohh,-1.21 (inactive)
4,GGUCAUGCAGGUUUUGAAUTT against Snd1,1.9 (inactive)
5,GCAGUCACCUUCAAAAAAATT against Zfp960,1.08 (inactive)
6,CCAUGGAAUCUCCUAUACCTT against C4bp,-0.679 (inactive)
7,GGCACAGACGGAUCAACAGTT against Clcn3,-0.725 (inactive)
8,CCAGAAACCGUGAUAAAAUTT against Immp2l,2.12 (active)
9,GCCUCUACUUUACCAAGUUTT against Olfr883,0.523 (inactive)
10,GGGAGAAACCUGUGCAAAUTT against Serpinb6c,0.459 (inactive)
11,GGUCCUAACAUCCAGAGUGTT against Zfp438,-1.06 (inactive)
12,GGAUUCAUGAAAUAAGUCATT against Zfp426,-0.603 (inactive)
13,CCCUAAGGAGUUUUGCGUUTT against Ikzf4,1.58 (inactive)
14,CCCACUUGUCUACAGCCUATT against Olfr1505,-2.65 (active)
15,GACCAACCCUCACUAAGCUTT against Tcstv3,-0.364 (inactive)
16,GCCAGAACCGCAUAUUCUUTT against Cks2,-0.481 (inactive)
17,GCGGAUUCAGCUGAUGAUGTT against Sash1,-1.32 (inactive)
18,GCUACAACAAGACAAAGUCTT against Tada1,1.84 (inactive)
19,GCCGACUUUAAUGACUGCUTT against Cmtm4,1.71 (inactive)
20,GCUGAACAUUAGCUUCAAUTT against Lrrc9,-1.42 (inactive)
21,GCUUGACUUUGAAAGUCCATT against Gm11733,-1.54 (inactive)
22,GGCAUAACCAAAAGAAAGUTT against 4933427E11Rik,0.648 (inactive)

row,Sequence,z-score
1,GGCACUCAAUGUCUUCUAUTT against Nbeal1,0.516 (inactive)
2,GAGCCACUUUCUCAAGUGUTT against Pou3f1,3.02 (active)
3,GAGGGAUAUGUGAAGCCUCTT against Mospd3,-0.806 (inactive)
4,CCCUAAUUCUUAGGCCUUUTT against Bloc1s3,-0.242 (inactive)
5,GGAAUGUAAGAACCCUUGCTT against Adam19,1.77 (inactive)
6,AUGUGGCAAAACCUUUGCATT against Zfp960,0.615 (inactive)
7,GGCCUUCCUCUUCUGCUUATT against Csf3r,0.157 (inactive)
8,GGCAAUAACAUUCGGUAUUTT against Snrpd1,-2.29 (active)
9,CGUAUUGUUUCCUAGCACATT against Arhgef38,2.08 (active)
10,GCCAUUCACUUAAUUCAGUTT against H2ac8,-1.32 (inactive)
11,GGUCACUGUAAAAUGAACCTT against Odf2,1.48 (inactive)
12,CCCAGGGUACCUCACAUCUTT against Nrp1,-0.595 (inactive)
13,CCGUGGAACUUAAAUAGUUTT against Pard6g,2.66 (active)
14,GGCUGAAGAGAUUGUCAAUTT against Aars,-0.392 (inactive)
15,GGAUAUAUUGAAAUGCCCATT against Zbtb14,0.394 (inactive)
16,GGAUUUCAAACACGUCUUUTT against Asic5,0.222 (inactive)
17,GGCUGCUUAACCUUGAUAATT against Lrrd1,0.529 (inactive)
18,GGUACCAUGAAGGAUUUAUTT against Tspan2,3.24 (active)
19,GGAUCAAACAAAUCAUCAATT against Plscr4,-0.895 (inactive)
20,CGAUGCUGUGGAACUGCACTT against Ptgfrn,0.417 (inactive)
21,GGACAUAGAUCUACCUGAATT against Ctsb,-1.48 (inactive)
22,GCAGAGCGAUUAUAUGGACTT against Rnpepl1,-0.308 (inactive)

row,Sequence,z-score
1,GGGUGAUGAUCUUCAGCAATT against Txnrd3,-0.616 (inactive)
2,GCGCAAAGAUGGCUAUUGCTT against Adamts3,1.42 (inactive)
3,GGAUGGCAGCUUUGACCUUTT against Cdc42ep2,0.566 (inactive)
4,GCAGAAAUACUGGCGAAUATT against Gm9725,0.607 (inactive)
5,GCAAGACUGAAAAUCCUGATT against Timm8a2,-1.2 (inactive)
6,GGGAAGAAAGGAUGGGAAATT against Fev,0.355 (inactive)
7,GCCUAUCAAUGUGUAUCUUTT against Tcf21,-0.497 (inactive)
8,CCAUCAAGAUCUCUCAGUATT against A630091E08Rik,-1.25 (inactive)
9,GGCAGUAGCCAGAAGGCAUTT against Rnf215,0.373 (inactive)
10,GCAAAGGCCAAAUAUGAGGTT against Dbil5,-2.71 (active)
11,GGUCUACGCGCUCUAUGAATT against Gpr150,-1.03 (inactive)
12,CCAAACAGGCUUUUUUCCUTT against Snx31,-0.712 (inactive)
13,GGGCAACAAGGAGUACUCATT against Prss45,-1.88 (inactive)
14,GGAGAAAUGAAGGUAUACATT against Cert1,-1.12 (inactive)
15,CGAAAUUGCUGACUCAGAATT against Arl6ip6,0.549 (inactive)
16,GAGAACGCGUUUUUGGGACTT against Defa5,1.66 (inactive)
17,GGAGGUCAAAGUAAACUGGTT against Tial1,2.2 (active)
18,GCGAGUACUUACUCUUCGUTT against Rpl3,-0.355 (inactive)
19,CCAUAUCUAUGAUAUGGUUTT against Piezo2,-2.18 (active)
20,GGCACACAGUUUUGUACAUTT against Nfat5,2.25 (active)
21,GGGAUACAAUGUAACAUACTT against L1cam,-0.0915 (inactive)
22,CGGGCAGUACUAUGAUUUGTT against Ppp1cc,2.09 (active)

row,Sequence,z-score
1,GGUCCUAAAGCCUUUUCUATT against Mrpl10,0.199 (inactive)
2,GGAAACCAUCAUGAAGAAATT against Siae,-0.127 (inactive)
3,GGCUAAUGGACAAAAAAUUTT against Pacrgl,0.28 (inactive)
4,GGUCCCUAGCACUAUUUUUTT against Hes6,1.04 (inactive)
5,GGCCCAGCAUGCAAGUUAUTT against Sh2d2a,2.17 (active)
6,GCCUCCAGAACUCACUGCATT against Hes3,-2.04 (active)
7,GCAGAACUUGACCACUGCCTT against Defb2,2.58 (active)
8,GGAAGUUAUUGCCAGCGAGTT against Fbxo5,-0.418 (inactive)
9,GGAUUUAUUUAUGUCUUCCTT against Slc17a1,0.0643 (inactive)
10,CCAAAGAUGUUAUUGGACCTT against Olfr1152,-1.1 (inactive)
11,GCGUGAACCGUUUGAUGAGTT against 9030612E09Rik,1.04 (inactive)
12,GCACUCAAAUGGUAGAUUCTT against Socs6,-0.315 (inactive)
13,GGUCCAGAUCCACCAGAUUTT against Banp,1.11 (inactive)
14,GGGAGCCAUUUUUACAGACTT against Ffar4,0.405 (inactive)
15,GGACUAAAUAGGUUUACCATT against Alx1,1.26 (inactive)
16,CACGACCUAGGUGUGACCATT against Arrdc2,-2.31 (active)
17,GGACCAUUCUGAAGAGCAGTT against Il5ra,0.867 (inactive)
18,GCUCCUAUUACUGAAUUUATT against Olfr749,-0.445 (inactive)
19,GUCUACCAGAUCCUUCCCUTT against H2-Q8,-2.25 (active)
20,CCACCUCCUCUCGAUACAATT against Zfp36,0.993 (inactive)
21,CCAAUUACCUGAAUAAAGCTT against Epb41l5,1.19 (inactive)
22,CCGGUUUCAAAUUGCCACUTT against Psmb4,-2.73 (active)

row,Sequence,z-score
1,GGAUCUAUUCUCUCUGAUGTT against Prune2,1.03 (inactive)
2,GGAGCUGAGAAACAAGAUUTT against Bspry,-0.972 (inactive)
3,GGCUGUGAAUCUGAAGAGCTT against Chrna6,0.241 (inactive)
4,CGGAAAAUUUGUUCCUGACTT against Rbm12b2,1.44 (inactive)
5,GGAUAUCAUCAUGUCUUUCTT against Otop1,1.29 (inactive)
6,GGAAAGAAUCCACUUGCAUTT against Xkr5,-1.35 (inactive)
7,GGGUCAGAACACGUACGAGTT against Gnaz,1.06 (inactive)
8,GGAGUGUGUAUGGAAAAUATT against Tll1,0.0134 (inactive)
9,GGUCUUUGAUCUACGAAUGTT against Rhobtb2,0.825 (inactive)
10,GCGUGUUCGCUUCUUGCUATT against Trub2,-0.614 (inactive)
11,GGAUGUCAACAUUCGAGAUTT against Tmem231,0.993 (inactive)
12,GGUCUUCAGCACCUUUGAATT against Ccl2,-0.903 (inactive)
13,GCUGGAGAUGAUUGUCUGATT against Psmd8,-1.22 (inactive)
14,GCCAUACCCUGAAUUACCATT against Ndnf,-2.01 (active)
15,GGACCAAGAACCAGCAAUGTT against Defb6,-0.69 (inactive)
16,GGGACUUAGAAACAAUCCATT against Hsd3b4,1.77 (inactive)
17,GGCAUAGUUGCUGUUCUCUTT against Slc9a9,-0.871 (inactive)
18,CCUCGUAUUAGAUGAUGCATT against Snrpe,-2.79 (active)
19,GCACCAAAUUCACUAGAGUTT against Cd24a,0.83 (inactive)
20,GGUUGUGAGUCAGUCUAGUTT against Tia1,-1.55 (inactive)
